PubChem BioAssay (NCI)
This is part of a sample that, as a whole, favours compounds with a hit. Of some 79,000 tested, about 15% had one in any assay. A number with no mark means an inactive call. Calls of active or inactive are those of the source. Rule as the data show it: active = growth inhibition above about 70%; inactive = the rest.

Assays:
[1] = NCI Yeast Anticancer Drug Screen. Data for the rad52 strain (AID 147);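 also: 0% = growth of vehicle-treated control cultures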; settings: S. cerevisiae rad52 mutant growth inhibition, stronger effect = higher value
Procedure, shortened: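 Screen used a yeast mutant impaired in DNA repair. After compound exposure, growth was measured. Values reflect inhibition compared with vehicle-treated cells.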

[2] = NCI Yeast Anticancer Drug Screen. Data for the wt1 strain (AID 149);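 also: 0% = growth of vehicle-treated wt1 cultures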; settings: S. cerevisiae wt1 strain (SPY 50644) growth inhibition, stronger effect = higher value
Procedure, shortened: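 Vehicle-normalised growth inhibition; strain wt1; compound exposure.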

[3] = NCI Yeast Anticancer Drug Screen. Data for the rad50EPP+ strain (AID 151);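 also: 0% = growth of vehicle-treated control cultures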; settings: S. cerevisiae rad50 mutant strain, stronger effect = higher value
Procedure, shortened: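 Exposing the rad50EPP+ strain to each compound, growth was compared with vehicle-only cultures to give inhibition.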

[4] = NCI Yeast Anticancer Drug Screen. Data for the mgt1 strain (AID 153); settings: S. cerevisiae mgt1 mutant growth inhibition, stronger effect = higher value
Procedure, shortened: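 Genetically defined yeast (mgt1) treated with compound; inhibition of growth expressed against vehicle-treated controls.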

[5] = NCI Yeast Anticancer Drug Screen. Data for the rad50 strain (AID 155);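 also: 0% = growth of vehicle-only cultures of the same strain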; settings: S. cerevisiae rad50 strain growth inhibition, stronger effect = higher value
Procedure, shortened: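 A DNA repair-deficient yeast mutant serves as the test organism; compound-induced growth inhibition is calculated against vehicle-treated cells.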

[6] = NCI Yeast Anticancer Drug Screen. Data for the mec2-1 strain (AID 157); settings: S. cerevisiae mec2-1 strain, stronger effect = higher value
Procedure, shortened: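 Readout is yeast growth inhibition, normalised to vehicle-treated controls, in the mec2-1 strain exposed to compound.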

[7] = NCI Yeast Anticancer Drug Screen. Data for the rad14 strain (AID 159);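 also: 0% = growth of vehicle-treated control cultures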; settings: S. cerevisiae rad14 strain growth inhibition, stronger effect = higher value
Procedure, shortened: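 Vehicle-treated cultures served as the baseline for growth inhibition of a DNA repair-mutant yeast strain exposed to each compound.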

[8] = NCI Yeast Anticancer Drug Screen. Data for the sgs1 mgt1 strain (AID 161);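 also: 0% = growth of cultures given vehicle only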; settings: S. cerevisiae sgs1 mgt1 strain, stronger effect = higher value
Procedure, shortened: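 Compounds are added to genetically altered yeast, and growth is compared with cultures given vehicle alone to give percent inhibition.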

[9] = NCI Yeast Anticancer Drug Screen. Data for the CLN2oe strain (AID 163);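 also: 0% = growth of vehicle-only control cultures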; settings: S. cerevisiae CLN2oe strain, stronger effect = higher value
Procedure, shortened: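 Values reflect how much compound exposure reduced yeast growth, referenced to vehicle-exposed cells. Assay organism is a strain with a defined genetic change affecting cell-cycle control.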

[10] = NCI Yeast Anticancer Drug Screen. Data for the cln2 rad14 strain (AID 165);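 also: 0% = growth equal to vehicle treated cultures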; settings: S. cerevisiae cln2 rad14 strain, stronger effect = higher value
Procedure, shortened: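 Relative to vehicle controls, growth inhibition of compound-treated cln2 rad14 yeast was recorded.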

[11] = NCI Yeast Anticancer Drug Screen. Data for the bub3 strain (AID 167); settings: S. cerevisiae bub3 mutant strain, stronger effect = higher value
Procedure, shortened: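 Inhibition values come from growth of compound-treated mutant yeast normalised to vehicle-treated controls.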

[12] = NCI Yeast Anticancer Drug Screen. Data for the wt2 strain (AID 169);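 also: 0% = growth of vehicle-treated yeast cultures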; settings: S. cerevisiae wt2 strain growth inhibition, stronger effect = higher value
Procedure, shortened: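 Values express reduction in yeast growth under compound treatment, referenced to vehicle-treated cells.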

[13] = NCI Yeast Anticancer Drug Screen. Data for the mlh1 strain (AID 171);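 also: 0% = growth of vehicle-treated control cultures of the same strain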; settings: S. cerevisiae mlh1 strain growth inhibition, stronger effect = higher value
Procedure, shortened: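 Steps: expose the defined-mutant yeast strain to compound; expose a parallel culture to vehicle; measure growth; express compound effect as inhibition relative to the vehicle culture.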

[14] = NCI Yeast Anticancer Drug Screen. Data for the mlh1 rad18 strain (AID 175); settings: S. cerevisiae mlh1 rad18 strain growth inhibition, stronger effect = higher value
Procedure, shortened: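 Test agents were incubated with a yeast strain of defined genotype (DNA damage repair defect). Inhibition of growth was derived by comparison with vehicle-exposed cultures.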

[15] = NCI Yeast Anticancer Drug Screen. Data for the rad18 strain (AID 177); settings: S. cerevisiae rad18 mutant growth inhibition, stronger effect = higher value
Procedure, shortened: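 A genetically defined yeast mutant impaired in DNA damage repair was treated with test compounds, then its growth was measured against cultures receiving vehicle alone.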

[16] = at 5.0 µM (retest, dose inferred, filed as 0.5)
[17] = at 50.0 µM (retest, dose inferred, filed as 5.0)

CC(C)NCCCNc1c2ccccc2nc2cccc([N+](=O)[O-])c12
growth inhibition ([1]; at 1.2 µM): 93% (active) | growth inhibition ([1]; at 3.7 µM): 96% (active) | growth inhibition ([1]; at 11.0 µM): 97% (active) | growth inhibition ([1]; at 33.0 µM): 97% (active) | growth inhibition ([1]; at 100.0 µM): 97% (active) | growth inhibition ([2]; at 1.2 µM): 13% | growth inhibition ([2]; at 3.7 µM): 57% | growth inhibition ([2]; at 11.0 µM): 88% (active) | growth inhibition ([2]; at 33.0 µM): 96% (active) | growth inhibition ([2]; at 100.0 µM): 97% (active) | growth inhibition ([3]; at 1.2 µM): 86% (active) | growth inhibition ([3]; at 3.7 µM): 93% (active) | growth inhibition ([3]; at 11.0 µM): 95% (active) | growth inhibition ([3]; at 33.0 µM): 96% (active) | growth inhibition ([3]; at 100.0 µM): 97% (active) | growth inhibition ([4]; at 1.2 µM): -1% | growth inhibition ([4]; at 3.7 µM): 38% | growth inhibition ([4]; at 11.0 µM): 58% | growth inhibition ([4]; at 33.0 µM): 92% (active) | growth inhibition ([4]; at 100.0 µM): 96% (active) | growth inhibition ([5]; at 1.2 µM): 90% (active) | growth inhibition ([5]; at 3.7 µM): 93% (active) | growth inhibition [5, 16]: 95% (active) | growth inhibition ([5]; at 11.0 µM): 95% (active) | growth inhibition ([5]; at 33.0 µM): 96% (active) | growth inhibition [5, 17]: 99% (active) | growth inhibition ([5]; at 50.0 µM): 83.3% (active) | growth inhibition ([5]; at 100.0 µM): 97% (active) | growth inhibition ([6]; at 1.2 µM): 94% (active) | growth inhibition ([6]; at 3.7 µM): 97% (active) | growth inhibition [6, 16]: 93% (active) | growth inhibition ([6]; at 11.0 µM): 97% (active) | growth inhibition ([6]; at 33.0 µM): 98% (active) | growth inhibition [6, 17]: 98% (active) | growth inhibition ([6]; at 50.0 µM): 86.5% (active) | growth inhibition ([6]; at 100.0 µM): 98% (active) | growth inhibition ([7]; at 1.2 µM): 98% (active) | growth inhibition ([7]; at 3.7 µM): 98% (active) | growth inhibition ([7]; at 11.0 µM): 97% (active) | growth inhibition ([7]; at 33.0 µM): 99% (active) | growth inhibition ([7]; at 100.0 µM): 99% (active) | growth inhibition [8, 16]: 94% (active) | growth inhibition [8, 17]: 98% (active) | growth inhibition ([8]; at 50.0 µM): 80.8% (active) | growth inhibition ([9]; at 1.2 µM): 35% | growth inhibition ([9]; at 3.7 µM): 88% (active) | growth inhibition ([9]; at 11.0 µM): 96% (active) | growth inhibition ([9]; at 33.0 µM): 97% (active) | growth inhibition ([9]; at 100.0 µM): 98% (active) | growth inhibition [10, 16]: 98% (active) | growth inhibition [10, 17]: 99% (active) | growth inhibition ([10]; at 50.0 µM): 85.7% (active) | growth inhibition ([11]; at 1.2 µM): -11% | growth inhibition ([11]; at 3.7 µM): 53% | growth inhibition [11, 16]: -4% | growth inhibition ([11]; at 11.0 µM): 90% (active) | growth inhibition ([11]; at 33.0 µM): 96% (active) | growth inhibition [11, 17]: 99% (active) | growth inhibition ([11]; at 50.0 µM): 66.8% | growth inhibition ([11]; at 100.0 µM): 96% (active) | growth inhibition ([12]; at 1.2 µM): 28% | growth inhibition ([12]; at 3.7 µM): 74% (active) | growth inhibition ([12]; at 11.0 µM): 94% (active) | growth inhibition ([12]; at 33.0 µM): 97% (active) | growth inhibition ([12]; at 100.0 µM): 97% (active) | growth inhibition ([13]; at 1.2 µM): 28% | growth inhibition ([13]; at 3.7 µM): 75% (active) | growth inhibition ([13]; at 11.0 µM): 91% (active) | growth inhibition ([13]; at 33.0 µM): 95% (active) | growth inhibition ([13]; at 100.0 µM): 96% (active) | growth inhibition [14, 16]: 97% (active) | growth inhibition [14, 17]: 99% (active) | growth inhibition ([14]; at 50.0 µM): 77% (active) | growth inhibition ([15]; at 1.2 µM): 97% (active) | growth inhibition ([15]; at 3.7 µM): 96% (active) | growth inhibition ([15]; at 11.0 µM): 97% (active) | growth inhibition ([15]; at 33.0 µM): 97% (active) | growth inhibition ([15]; at 100.0 µM): 97% (active)

Cc1c(Cl)c(C)c(Cl)c(O)c1Cl
growth inhibition ([1]; at 1.2 µM): 17% | growth inhibition ([1]; at 3.7 µM): 7% | growth inhibition ([1]; at 11.0 µM): 28% | growth inhibition ([1]; at 33.0 µM): 79% (active) | growth inhibition ([1]; at 100.0 µM): 98% (active) | growth inhibition ([2]; at 1.2 µM): 11% | growth inhibition ([2]; at 3.7 µM): 9% | growth inhibition ([2]; at 11.0 µM): 13% | growth inhibition ([2]; at 33.0 µM): 80% (active) | growth inhibition ([2]; at 100.0 µM): 98% (active) | growth inhibition ([3]; at 1.2 µM): -21% | growth inhibition ([3]; at 3.7 µM): -9% | growth inhibition ([3]; at 11.0 µM): -6% | growth inhibition ([3]; at 33.0 µM): 75% (active) | growth inhibition ([3]; at 100.0 µM): 93% (active) | growth inhibition ([4]; at 1.2 µM): 18% | growth inhibition ([4]; at 3.7 µM): 7% | growth inhibition ([4]; at 11.0 µM): 56% | growth inhibition ([4]; at 33.0 µM): 98% (active) | growth inhibition ([4]; at 100.0 µM): 98% (active) | growth inhibition ([5]; at 1.2 µM): -14% | growth inhibition ([5]; at 3.7 µM): -21% | growth inhibition [5, 16]: 45% | growth inhibition ([5]; at 11.0 µM): -8% | growth inhibition ([5]; at 33.0 µM): 92% (active) | growth inhibition [5, 17]: 95% (active) | growth inhibition ([5]; at 50.0 µM): 92.9% (active) | growth inhibition ([5]; at 100.0 µM): 98% (active) | growth inhibition ([6]; at 1.2 µM): -19% | growth inhibition ([6]; at 3.7 µM): 7% | growth inhibition [6, 16]: 51% | growth inhibition ([6]; at 11.0 µM): -7% | growth inhibition ([6]; at 33.0 µM): 79% (active) | growth inhibition [6, 17]: 96% (active) | growth inhibition ([6]; at 50.0 µM): 93.2% (active) | growth inhibition ([6]; at 100.0 µM): 99% (active) | growth inhibition ([7]; at 1.2 µM): 5% | growth inhibition ([7]; at 3.7 µM): 6% | growth inhibition ([7]; at 11.0 µM): 11% | growth inhibition ([7]; at 33.0 µM): 95% (active) | growth inhibition ([7]; at 100.0 µM): 99% (active) | growth inhibition [8, 16]: 2% | growth inhibition [8, 17]: 99% (active) | growth inhibition ([8]; at 50.0 µM): 90.8% (active) | growth inhibition ([9]; at 1.2 µM): 8% | growth inhibition ([9]; at 3.7 µM): -11% | growth inhibition ([9]; at 11.0 µM): 29% | growth inhibition ([9]; at 33.0 µM): 88% (active) | growth inhibition ([9]; at 100.0 µM): 99% (active) | growth inhibition [10, 16]: 32% | growth inhibition [10, 17]: 100% (active) | growth inhibition ([10]; at 50.0 µM): 93% (active) | growth inhibition ([11]; at 1.2 µM): -17% | growth inhibition ([11]; at 3.7 µM): -2% | growth inhibition [11, 16]: 27% | growth inhibition ([11]; at 11.0 µM): 12% | growth inhibition ([11]; at 33.0 µM): 76% (active) | growth inhibition [11, 17]: 100% (active) | growth inhibition ([11]; at 50.0 µM): 93% (active) | growth inhibition ([11]; at 100.0 µM): 100% (active)
